# According to the supplement of paper PMC10849652:
# About 8,800 targets were measured; listed, in parts, are those with a hit and a random draw of the rest. About 0.5% of all pairs of compound and target were hits. Unmarked numbers belong to inactive results.
# How the values were obtained:
# Assay in all cases: log2 fold change, soluble protein after heating vs DMSO (PISA); higher = thermal stabilisation; K562 lysate, 10 uM; active = over 0.2 and 3.5 SD of the protein, either way, in both replicates (recomputed)
# [1] = compound: C#Cc1cccc(Nc2ncnc3cc(OCCOC)c(OCCOC)cc23)c1 [erlotinib]
# How it was run: (§1)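 Quantification was by TMTpro 16plex LC-MS/MS with equalised channel sums, applied to the supernatant after 21,000xg for 90 min. Samples were crude K562 extract at 1 mg/mL protein in PBS pH 7.4 with 1 mM MgCl2, treated with 10 μM compound for 30 min, heated for 3 min across 48°C-58°C, pooled and brought to 0.5% NP-40 at 4°C. Values are log-two fold changes in thermal stability relative to solvent controls, from duplicates.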
# [2] = compound: C/C(=N\NC(=O)C1=CC(=CC=C1)S(=O)(=O)N2CCOCC2)/C3=C(C=CC(=C3)Cl)O
# How it was run: as §1
# [3] = compound: C1=CC(=CC=C1C2=NC3=C(N2)C=C(C=C3)C(=O)N)OC4=CC=C(C=C4)Cl
# How it was run: as §1
# [4] = compound: C1=CC2=C(C=CC(=C2)/C=C\3/C(=O)NC(=NCC4=CC=CS4)S3)N=C1
# How it was run: as §1
# [5] = compound: C1=CC2=NC=CN=C2C=C1/C=C/3\C(=O)NC(=O)S3
# How it was run: as §1
# [6] = compound: C1=CC=C(C=C1)C2=NC(=C(N2)C3=CC=NC=C3)C4=CC(=C(C=C4)Cl)O
# How it was run: as §1
# [7] = compound: C1=CC=C2C(=C1)C3=NNC4=CC=CC(=C43)C2=O
# How it was run: as §1
# [8] = compound: C1CCN(C1)C(=O)NC2=CC=CC(=C2)NC3=NC=C(C(=N3)NCCC4=CN=CN4)Br
# How it was run: as §1
# [9] = compound: C1CN(CCC1(CC2=CC=C(C=C2)Cl)N)C3=NC=NC4=C3C=CN4
# How it was run: as §1
# [10] = compound: C1COCCN1CCN2C3=CC=CC=C3N=C2NC(=O)C4=CC(=CC=C4)[N+](=O)[O-] [IRAK-1-4 Inhibitor I]
# How it was run: as §1
# [11] = compound: C=CC(=O)N1CCC[C@@H](n2nc(-c3ccc(Oc4ccccc4)cc3)c3c(N)ncnc32)C1 [ibrutinib]
# How it was run: as §1
# [12] = compound: CC(=O)c1cnc2ccc(-c3cc(Cl)c(O)c(Cl)c3)nc2c1N[C@H]1CC[C@H](CN(C)C)CC1
# How it was run: as §1
# [13] = compound: CC(C)(C)Cn1c(N)nc2ccc(-c3[nH]c(C(C)(C)C)nc3-c3ccc(F)cc3)nc21 [ralimetinib]
# How it was run: as §1
# [14] = compound: CC(C)(O)CC(=O)NCCn1ccc2ncnc(Nc3ccc(Oc4cccc(C(F)(F)F)c4)c(Cl)c3)c21
# How it was run: as §1
# [15] = compound: CC(C)C1=C2N=C(C=C(N2N=C1)NCC3=CC=CC=C3)NCCCCCCN
# How it was run: as §1
# [16] = compound: CC1=C(C(CC(=O)N1)C2=CC=C(C=C2)C(F)(F)F)C(=O)NC3=C(C=C4C(=C3)C=NN4)F
# How it was run: as §1
# [17] = compound: CC1=C(C2=C(C=C1)C(=O)C3=CC=CC=C3N2CCCN)C
# How it was run: as §1
# [18] = compound: CC1=C(C=C(C=C1)NC(=O)C2=CC(=CC=C2)C(C)(C)C#N)NC3=CC4=C(C=C3)N=CN(C4=O)C
# How it was run: as §1
# [19] = compound: CC1=C(C=C(C=C1)NC(=O)C2=CC(=CC=C2)N(C)C)NC(=O)C3=CC=C(C=C3)O
# How it was run: as §1
# [20] = compound: CC1=CC=C(C=C1)SC2=C3C=C(SC3=CN=C2)C(=O)N
# How it was run: as §1
# Sequence of UniProt Q8TDG4 (Q8TDG4 whole entry, looked up): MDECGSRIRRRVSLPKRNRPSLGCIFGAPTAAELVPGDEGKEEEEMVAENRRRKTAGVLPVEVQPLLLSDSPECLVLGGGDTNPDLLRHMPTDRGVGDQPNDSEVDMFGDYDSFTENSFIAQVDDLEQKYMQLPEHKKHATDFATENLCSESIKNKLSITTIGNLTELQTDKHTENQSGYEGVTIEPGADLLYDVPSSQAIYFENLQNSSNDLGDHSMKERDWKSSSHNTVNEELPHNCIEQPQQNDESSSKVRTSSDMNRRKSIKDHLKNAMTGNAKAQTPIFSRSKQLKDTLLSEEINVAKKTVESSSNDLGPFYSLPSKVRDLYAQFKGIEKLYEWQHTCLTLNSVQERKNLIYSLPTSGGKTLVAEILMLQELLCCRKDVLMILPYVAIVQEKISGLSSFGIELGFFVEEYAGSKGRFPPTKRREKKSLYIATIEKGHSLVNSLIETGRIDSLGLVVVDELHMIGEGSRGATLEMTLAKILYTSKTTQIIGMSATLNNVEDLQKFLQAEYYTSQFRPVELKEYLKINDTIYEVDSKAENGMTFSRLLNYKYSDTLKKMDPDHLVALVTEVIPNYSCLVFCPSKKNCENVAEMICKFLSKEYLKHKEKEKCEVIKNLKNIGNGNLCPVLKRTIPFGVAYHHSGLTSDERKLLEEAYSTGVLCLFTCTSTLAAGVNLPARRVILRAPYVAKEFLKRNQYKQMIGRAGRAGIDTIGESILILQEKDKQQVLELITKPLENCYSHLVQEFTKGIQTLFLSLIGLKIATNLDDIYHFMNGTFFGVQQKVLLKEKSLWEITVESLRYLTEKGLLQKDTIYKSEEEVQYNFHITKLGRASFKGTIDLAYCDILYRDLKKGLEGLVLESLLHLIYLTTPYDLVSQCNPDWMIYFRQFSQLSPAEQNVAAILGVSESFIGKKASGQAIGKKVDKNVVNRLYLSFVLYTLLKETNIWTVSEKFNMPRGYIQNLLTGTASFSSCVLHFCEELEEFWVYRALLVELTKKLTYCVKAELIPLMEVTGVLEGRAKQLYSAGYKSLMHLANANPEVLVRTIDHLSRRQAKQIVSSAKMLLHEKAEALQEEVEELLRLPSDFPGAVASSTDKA
# Sequence of UniProt Q6NT76 (Q6NT76 whole entry, looked up): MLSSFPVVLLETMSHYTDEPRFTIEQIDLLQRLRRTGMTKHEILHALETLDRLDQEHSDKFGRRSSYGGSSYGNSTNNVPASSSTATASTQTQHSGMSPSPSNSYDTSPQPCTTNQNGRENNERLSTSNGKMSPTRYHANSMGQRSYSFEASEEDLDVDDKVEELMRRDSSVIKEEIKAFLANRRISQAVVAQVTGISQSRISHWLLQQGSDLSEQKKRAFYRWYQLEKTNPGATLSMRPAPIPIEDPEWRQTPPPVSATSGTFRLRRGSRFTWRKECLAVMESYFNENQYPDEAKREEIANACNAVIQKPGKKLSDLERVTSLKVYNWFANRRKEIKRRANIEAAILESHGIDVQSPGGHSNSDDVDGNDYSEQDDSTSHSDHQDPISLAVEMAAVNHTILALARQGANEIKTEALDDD
# Sequence of UniProt Q27J81 (Q27J81 whole entry, looked up): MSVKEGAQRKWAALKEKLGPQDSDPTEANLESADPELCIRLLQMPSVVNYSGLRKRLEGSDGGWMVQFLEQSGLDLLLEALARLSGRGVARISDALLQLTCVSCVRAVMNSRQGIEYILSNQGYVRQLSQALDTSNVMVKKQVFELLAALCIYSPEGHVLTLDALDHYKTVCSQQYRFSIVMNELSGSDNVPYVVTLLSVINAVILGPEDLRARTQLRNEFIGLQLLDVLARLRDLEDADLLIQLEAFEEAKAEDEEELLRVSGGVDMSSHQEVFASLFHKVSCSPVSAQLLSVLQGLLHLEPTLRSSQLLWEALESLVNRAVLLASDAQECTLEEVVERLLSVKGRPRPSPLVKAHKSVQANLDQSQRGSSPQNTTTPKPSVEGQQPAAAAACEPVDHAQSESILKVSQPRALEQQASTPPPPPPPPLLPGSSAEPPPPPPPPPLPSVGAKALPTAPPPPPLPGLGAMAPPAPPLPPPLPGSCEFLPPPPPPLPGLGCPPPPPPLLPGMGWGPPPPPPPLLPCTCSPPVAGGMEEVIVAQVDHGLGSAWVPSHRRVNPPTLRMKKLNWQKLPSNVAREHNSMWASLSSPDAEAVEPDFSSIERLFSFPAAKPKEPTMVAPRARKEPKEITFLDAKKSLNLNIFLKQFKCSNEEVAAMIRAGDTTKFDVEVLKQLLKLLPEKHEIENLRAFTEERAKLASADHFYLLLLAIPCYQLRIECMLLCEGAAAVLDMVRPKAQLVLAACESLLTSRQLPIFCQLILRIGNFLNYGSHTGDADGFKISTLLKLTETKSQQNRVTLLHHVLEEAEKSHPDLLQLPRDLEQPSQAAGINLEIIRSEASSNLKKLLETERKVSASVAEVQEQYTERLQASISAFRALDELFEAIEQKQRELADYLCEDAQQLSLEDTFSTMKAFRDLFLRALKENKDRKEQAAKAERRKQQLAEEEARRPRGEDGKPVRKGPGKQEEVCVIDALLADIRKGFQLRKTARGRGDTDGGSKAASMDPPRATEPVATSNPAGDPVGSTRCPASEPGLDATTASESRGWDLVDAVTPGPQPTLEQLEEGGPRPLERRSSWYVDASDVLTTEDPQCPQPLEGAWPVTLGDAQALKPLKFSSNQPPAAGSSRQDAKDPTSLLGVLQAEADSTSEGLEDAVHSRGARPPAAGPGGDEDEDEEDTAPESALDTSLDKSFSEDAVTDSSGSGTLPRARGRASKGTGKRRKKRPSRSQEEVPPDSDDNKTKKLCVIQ
# Sequence of UniProt Q7Z4Q2 (Q7Z4Q2 whole entry, looked up): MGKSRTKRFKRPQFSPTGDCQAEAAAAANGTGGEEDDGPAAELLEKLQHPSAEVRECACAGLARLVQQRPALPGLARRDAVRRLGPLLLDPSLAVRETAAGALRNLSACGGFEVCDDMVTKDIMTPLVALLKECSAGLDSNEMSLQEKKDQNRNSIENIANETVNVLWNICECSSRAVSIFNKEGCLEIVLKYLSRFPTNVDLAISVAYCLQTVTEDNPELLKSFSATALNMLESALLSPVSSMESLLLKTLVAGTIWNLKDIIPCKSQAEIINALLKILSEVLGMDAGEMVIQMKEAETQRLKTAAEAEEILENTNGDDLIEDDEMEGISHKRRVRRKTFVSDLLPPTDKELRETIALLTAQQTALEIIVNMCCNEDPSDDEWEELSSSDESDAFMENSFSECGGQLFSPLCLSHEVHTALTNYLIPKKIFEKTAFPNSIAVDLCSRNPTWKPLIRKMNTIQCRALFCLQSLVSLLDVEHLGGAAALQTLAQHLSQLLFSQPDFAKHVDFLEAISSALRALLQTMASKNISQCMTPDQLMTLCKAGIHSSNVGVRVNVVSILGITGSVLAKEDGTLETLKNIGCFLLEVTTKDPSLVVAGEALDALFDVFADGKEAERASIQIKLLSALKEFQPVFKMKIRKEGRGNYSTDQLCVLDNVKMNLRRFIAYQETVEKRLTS
# Sequence of UniProt Q9UBN7 (Q9UBN7 whole entry, looked up): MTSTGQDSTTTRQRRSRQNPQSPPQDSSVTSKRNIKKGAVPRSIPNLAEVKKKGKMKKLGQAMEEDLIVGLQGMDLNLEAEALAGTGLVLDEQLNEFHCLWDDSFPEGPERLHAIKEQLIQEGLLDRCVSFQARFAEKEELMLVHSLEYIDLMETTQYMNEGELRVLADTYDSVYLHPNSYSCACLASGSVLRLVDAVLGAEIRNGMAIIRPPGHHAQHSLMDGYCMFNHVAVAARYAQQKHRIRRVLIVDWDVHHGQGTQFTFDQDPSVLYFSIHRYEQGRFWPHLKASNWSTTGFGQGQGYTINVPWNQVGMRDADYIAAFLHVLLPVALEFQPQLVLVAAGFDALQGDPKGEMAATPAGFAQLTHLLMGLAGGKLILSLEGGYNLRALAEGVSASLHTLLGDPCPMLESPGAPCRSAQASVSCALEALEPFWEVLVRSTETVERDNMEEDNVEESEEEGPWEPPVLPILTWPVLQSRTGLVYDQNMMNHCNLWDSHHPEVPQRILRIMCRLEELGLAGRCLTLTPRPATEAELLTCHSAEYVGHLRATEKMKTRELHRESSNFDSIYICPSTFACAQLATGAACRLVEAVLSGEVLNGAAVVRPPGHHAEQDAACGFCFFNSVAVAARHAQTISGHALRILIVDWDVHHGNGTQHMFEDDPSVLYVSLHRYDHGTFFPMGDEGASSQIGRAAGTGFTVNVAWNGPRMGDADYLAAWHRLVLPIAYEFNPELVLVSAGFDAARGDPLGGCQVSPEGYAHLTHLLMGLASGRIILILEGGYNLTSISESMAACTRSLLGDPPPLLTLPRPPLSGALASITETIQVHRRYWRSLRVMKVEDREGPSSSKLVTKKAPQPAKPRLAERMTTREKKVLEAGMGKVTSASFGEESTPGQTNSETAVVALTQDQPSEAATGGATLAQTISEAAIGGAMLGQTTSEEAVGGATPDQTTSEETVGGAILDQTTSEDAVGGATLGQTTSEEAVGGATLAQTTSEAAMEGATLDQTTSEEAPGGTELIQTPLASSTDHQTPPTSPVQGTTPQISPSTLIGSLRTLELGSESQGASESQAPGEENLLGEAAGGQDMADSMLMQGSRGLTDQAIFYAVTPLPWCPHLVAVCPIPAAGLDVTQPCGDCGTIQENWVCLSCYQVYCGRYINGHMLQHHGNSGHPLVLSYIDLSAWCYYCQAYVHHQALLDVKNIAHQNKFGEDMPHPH
# Sequence of UniProt Q03013 (Q03013 whole entry, looked up): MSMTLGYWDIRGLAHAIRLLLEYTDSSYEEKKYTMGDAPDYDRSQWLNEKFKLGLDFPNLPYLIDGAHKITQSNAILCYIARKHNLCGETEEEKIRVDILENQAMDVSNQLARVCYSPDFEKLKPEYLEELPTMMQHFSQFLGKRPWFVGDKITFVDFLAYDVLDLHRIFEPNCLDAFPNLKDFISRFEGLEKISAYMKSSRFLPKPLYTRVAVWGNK
# Sequence of UniProt Q01628 (Q01628 whole entry, looked up): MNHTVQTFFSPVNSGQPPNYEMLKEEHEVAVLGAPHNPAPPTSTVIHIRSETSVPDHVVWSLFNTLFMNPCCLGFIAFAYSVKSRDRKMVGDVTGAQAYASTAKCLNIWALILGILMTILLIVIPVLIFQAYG
Target,log2 fold change [1],log2 fold change [2],log2 fold change [3],log2 fold change [4],log2 fold change [5],log2 fold change [6],log2 fold change [7],log2 fold change [8],log2 fold change [9],log2 fold change [10],log2 fold change [11],log2 fold change [12],log2 fold change [13],log2 fold change [14],log2 fold change [15],log2 fold change [16],log2 fold change [17],log2 fold change [18],log2 fold change [19],log2 fold change [20]
IFITM3 (UniProt Q01628),-0.136,-0.11,0.062,0.004,-0.094,-0.122,0.084,-0.095,-0.069,-0.026,-0.07,-0.042,0.179,0.078,0.003,-0.173,-0.117,-0.133,-0.026,0.129
HADHB (UniProt P55084),-0.108,-0.039,0.367 (active),-0.036,-0.128,-0.029,0.011,-0.066,0.062,0.025,0.086,-0.05,0.002,0.104,-0.024,-0.046,0.028,0.062,-0.03,0.077
HMGN5 (UniProt P82970),0.013,-0.122,0.052,0.021,-0.002,-0.013,0.024,0.067,0.024,0.007,-0.035,-0.012,-0.064,-0.021,0.006,-0.004,-0.035,-0.011,0.036,-0.056
GTF3C5 isoform 3 (UniProt Q9Y5Q8),-0.002,-0.042,-0.01,0.007,-0.024,-0.019,-0.03,0.072,0.019,-0.015,0.029,0.034,0.009,0.005,-0.016,0.025,-0.007,0.015,0.003,0.008
HMGCL (UniProt P35914),0.002,-0.089,0.032,-0.016,-0.047,-0.005,-0.035,0.005,0.008,0.024,0.037,0.008,0.026,-0.016,-0.018,0.001,-0.019,-0.009,0.022,-0.014
HAUS7 isoform 2 (UniProt Q99871),0.104,0.106,0.028,-0.005,0,0.048,-0.006,-0.011,0.164,-0.028,0.082,0.105,-0.002,-0.031,0.05,-0.003,0.028,-0.031,0.021,-0.054
GSTM4 (UniProt Q03013),0.006,-0.044,-0.073,-0.026,0.141,0.046,-0.025,-0.109,-0.025,-0.064,-0.139,-0.006,-0.013,-0.051,-0.079,0.096,0.037,-0.136,-0.027,0.042
IRAK4 (UniProt Q9NWZ3),-0.03,-0.071,-0.037,-0.019,0.037,0.015,0.223,0.3 (active),-0.037,0.006,0,0.195,0,-0.018,-0.01,-0.018,-0.011,-0.018,0.008,-0.041
INF2 (UniProt Q27J81),0.004,-0.014,-0.027,0.069,0.004,-0.024,-0.019,0.031,0.056,-0.011,0.036,-0.007,0.018,0.049,-0.012,0.004,0.07,-0.004,-0.027,-0.015
HNRNPL (UniProt P14866),0.054,0.073,0.022,-0.007,0.013,0.033,-0.041,-0.017,-0.003,0.014,-0.015,0.012,0.047,0.046,0.051,0,0.021,0.001,0.058,0.032
GTF2H4 (UniProt Q92759),-0.013,-0.049,-0.013,0.037,-0.059,-0.001,0.141,0.056,-0.004,-0.044,0.039,0.003,0.058,-0.006,0.021,0.054,-0.014,-0.015,0.052,0.037
HERC2 (UniProt O95714),0.014,0.174,0.115,0.007,0.01,0.042,-0.061,-0.016,-0.001,-0.033,0.001,0.053,0.002,0.02,0.082,0.028,-0.063,0.021,0.041,0.015
ISY1 isoform 1 (UniProt Q9ULR0),0.022,0.07,0.02,0.06,0.018,0.004,-0.004,0.031,0.068,0.014,0.019,0.028,0.007,-0.029,-0.056,-0.019,-0.157,-0.006,-0.02,-0.04
HELQ (UniProt Q8TDG4),-0.029,-0.023,0.044,0.07,0.019,0.004,0.077,0.056,0.064,-0.033,0.054,0.072,-0.007,-0.017,-0.012,0.203,0.003,-0.036,0.046,-0.002
GPR108 (UniProt Q9NPR9),0.035,0.022,0,0.066,0.015,0.056,-0.028,-0.015,0.03,-0.026,-0.017,-0.063,0.001,-0.024,-0.08,0.039,0.049,0.027,-0.062,-0.004
GOLPH3L (UniProt Q9H4A5),0.028,-0.003,0.012,0.07,-0.03,0.092,-0.085,0.005,0.03,0.023,0.058,0.005,-0.058,0.071,0.009,-0.042,-0.01,0.114,-0.029,0.006
GPA33 (UniProt Q99795),-0.014,0.082,-0.002,-0.091,-0.032,-0.05,-0.151,0.001,0.046,0.024,0.037,-0.029,0.188,-0.123,-0.067,-0.091,0,–,-0.024,0.026
HEATR3 (UniProt Q7Z4Q2),0.002,0.029,-0.064,-0.015,0.02,-0.022,-0.052,-0.002,0.006,-0.001,0.026,-0.008,0.037,-0.048,-0.01,-0.001,-0.015,0.004,-0.027,0.023
HDAC6 (UniProt Q9UBN7),-0.025,-0.002,-0.025,-0.006,-0.014,-0.042,-0.034,-0.001,-0.023,0.008,-0.051,0.003,-0.024,-0.041,-0.014,-0.036,-0.002,0.008,-0.01,0.01
HSD17B12 (UniProt Q53GQ0),-0.018,-0.026,-0.03,-0.018,0.036,0.006,-0.006,-0.022,0.047,0.03,-0.016,0.004,-0.026,0.048,0.069,0,0.024,-0.036,0.049,0.003
KCT2 (UniProt Q8NC54),-0.05,0.098,0.041,0.017,0.055,0,-0.026,0.021,0.01,0.031,0.025,0.018,0.038,-0.076,-0.015,0.008,-0.034,-0.025,0.004,-0.024
GOLGA6B (UniProt A6NDN3),0.092,-0.061,-0.082,0.033,0.08,-0.013,-0.054,0.011,0.032,-0.022,-0.034,0.003,-0.047,-0.187,-0.057,-0.127,-0.114,0.045,0.066,0
HMBOX1 isoform 5 (UniProt Q6NT76),0.045,-0.094,-0.004,0.026,-0.037,-0.004,-0.057,-0.028,0.004,-0.009,0.051,0.021,0.026,0.007,0.072,-0.014,0.052,0.015,0.005,0.054
GLUL (UniProt P15104),-0.003,0.032,-0.002,0.029,-0.03,0.005,0.007,0.013,0.017,-0.017,0.031,0.004,0.006,-0.002,-0.008,0.026,0.023,-0.117,-0.011,0.031
